Values joined by “and” are separate entries in the source; they are usually repeats but may differ in a detail not shown here. Equal values may be shown once. Screen size: about 5,500 compounds; about 2,000 (36%) were called active. Not shown: some 18% with an inconclusive outcome. Cut-off read from the data, not from the text of the source: active = normalized growth mostly below about 0.91 (no sharp cut-off); inconclusive = no clear call, values can overlap the other calls; inactive = mostly above about 0.92. This is one part of the list.
Test: chemical genetic growth profiling, strain panel (AID 1159580);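 note: tested at 20 µM; growth read once vehicle control cultures reached saturation at 30 °C; 1 = growth at the plate median or of vehicle wells; lower values mean less growth of the strain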
Settings: S. cerevisiae deletion strains, growth OD

Measured: normalized growth

CC[C@@H](CO)NC(=O)[C@@H]1C=C2c3cccc4[nH]cc(c34)C[C@H]2N(C)C1
inactive: locus YAL013W, strain DEP1, active compounds read low 0.989 | locus YAL021C, strain ccr4, active compounds read low 1 | locus YAL026C, strain drs2, active compounds read low 0.996 | locus YAL030W, strain snc1, active compounds read low 0.997 | locus YBL061C, strain skt5, active compounds read low 0.999 | locus YBR009C, strain hhf1, active compounds read low 0.992 | locus YBR021W, strain FUR4, active compounds read low 1 | locus YBR023C, strain chs3, active compounds read low 0.997 | locus YBR171W, strain sec66, active compounds read low 0.998 | locus YBR229C, strain ROT2, active compounds read low 0.99 | locus YBR231C, strain swc5, active compounds read low 0.988 | locus YBR279W, strain paf1, active compounds read low 0.996 | locus YCL011C, strain gbp2, active compounds read low 1 | locus YCL016C, strain dcc1, active compounds read low 0.994 | locus YCL029C, strain bik1, active compounds read low 0.984 | locus YCL069W, strain vba3, active compounds read low 1 | locus YCR088W, strain abp1, active compounds read low 0.998 | locus YDL005C, strain med2, active compounds read low 1 | locus YDL035C, strain GPR1, active compounds read low 1 | locus YDL040C, strain nat1, active compounds read low 0.997 | locus YDL074C, strain BRE1, active compounds read low 1.02 | locus YDL101C, strain DUN1, active compounds read low 0.993 | locus YDL134C, strain PPH21, active compounds read low 0.98 | locus YDL185W, strain tfp1, active compounds read low 0.981 | locus YDL192W, strain arf1, active compounds read low 0.988 | locus YDR001C, strain nth1, active compounds read low 0.998 | locus YDR069C, strain doa4, active compounds read low 0.995 | locus YDR101C, strain arx1, active compounds read low 0.995 | locus YDR137W, strain rgp1, active compounds read low 0.995 | locus YDR150W, strain NUM1, active compounds read low 1 | locus YDR159W, strain sac3, active compounds read low 0.992 | locus YDR162C, strain NBP2, active compounds read low 1.02 | locus YDR195W, strain ref2 0.942 | locus YDR297W, strain sur2, active compounds read low 0.994 | locus YDR318W, strain mcm21, active compounds read low 0.982 | locus YDR334W, strain swr1, active compounds read low 1 | locus YDR335W, strain msn5, active compounds read low 0.999 | locus YDR388W, active compounds read low 0.99 | locus YDR392W, strain spt3, active compounds read low 0.995 | locus YDR502C, strain sam2, active compounds read low 1 | locus YEL003W, strain gim4, active compounds read low 0.998 | locus YEL037C, strain rad23, active compounds read low 1 | locus YEL061C, strain CIN8 (second series), active compounds read low 1 | locus YEL061C, strain CIN8, active compounds read low 0.998 | locus YER015W, strain faa2, active compounds read low 0.99 | locus YER016W, strain bim1, active compounds read low 0.993 | locus YER110C, active compounds read low 0.977 | locus YER111C, strain swi4, active compounds read low 1 | locus YER155C, strain BEM2 (second series), active compounds read low 0.961 | locus YER155C, strain BEM2, active compounds read low 1 | locus YER167W, strain BCK2, active compounds read low 0.974 | locus YFR010W, strain ubp6, active compounds read low 0.985 | locus YGL078C, strain dbp3, active compounds read low 0.998 | locus YGL086W, strain mad1, active compounds read low 0.959 | locus YGL167C, strain pmr1, active compounds read low 1.01 | locus YGL173C, strain kem1, active compounds read low 0.995 | locus YGL227W, strain vid30, active compounds read low 0.991 | locus YGL240W, strain doc1, active compounds read low 0.981 | locus YGL248W, strain PDE1, active compounds read low 0.986 | locus YGL253W, strain hxk2, active compounds read low 1.01 | locus YGR078C, strain PAC10, active compounds read low 0.994 | locus YGR135W, strain pre9, active compounds read low 0.958 | locus YGR229C, strain SMI1, active compounds read low 0.961 | locus YGR252W, strain gcn5, active compounds read low 0.949 | locus YHR013C, strain ard1, active compounds read low 1.02 | locus YHR027C, strain rpn1, active compounds read low 1 | locus YHR030C, strain SLT2, active compounds read low 0.99 and 1.07 | locus YHR079C, strain IRE1 (second series), active compounds read low 0.991 | locus YHR079C, strain IRE1, active compounds read low 1.07 | locus YHR094C, strain hxt1, active compounds read low 0.985 | locus YHR129C, strain ARP1, active compounds read low 0.989 | locus YHR142W, strain chs7, active compounds read low 1.01 | locus YHR200W, strain rpn10, active compounds read low 0.978 | locus YIL066C, strain RNR3, active compounds read low 0.983 | locus YIL073C, strain SPO22, active compounds read low 0.945 | locus YIL125W, strain kgd1, active compounds read low 0.998 | locus YIR030C, strain dcg1, active compounds read low 0.991 | locus YJL092W, strain hpr5, active compounds read low 0.995 | locus YJL095W, strain BCK1 (second series), active compounds read low 0.995 | locus YJL095W, strain BCK1, active compounds read low 0.981 and 1.04 | locus YJL115W, strain asf1, active compounds read low 0.995 | locus YJL129C, strain trk1, active compounds read low 0.999 | locus YJL134W, strain LCB3, active compounds read low 0.992 | locus YJL154C, strain vps35, active compounds read low 0.998 | locus YJL164C, strain tpk1, active compounds read low 0.991 | locus YJL166W, strain qcr8, active compounds read low 0.947 | locus YJL168C, strain set2, active compounds read low 0.984 | locus YJL187C, strain SWE1 (second series), active compounds read low 0.996 | locus YJR043C, strain POL32, active compounds read low 0.975 | locus YJR066W, strain TOR1, active compounds read low 0.999 | locus YJR075W, strain HOC1, active compounds read low 1.02

— PubChem BioAssay AID1159580 (chemical genetic matrix, 2015)
